Screening results from PubChem BioAssay.
VLA-4 inh – inhibition in a human VLA-4 binding assay. VLA-4 expressing cells, ligand binding flow cytometry. inhibition, % (about 7 µM as worked out from the volumes in the protocol). actives 0.2% (n = 330,000). AID 2557; in the data active = inhibition above about 50%
APOBEC3A inh – inhibitors of human APOBEC3A DNA deaminase. P31941. recombinant A3A, FAM/TAMRA ssDNA deamination fluorescence. AID 493011. actives 0.41% (n = 330,000). inhibition, % at 20 µM;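 active = at least 40% inhibition at 20 µM here, with at most 30% in a related deaminase screen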;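 also: plate controls were A3A with DMSO for no effect and wells lacking A3A enzyme for full effect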
Target sequence (P31941 whole entry, looked up): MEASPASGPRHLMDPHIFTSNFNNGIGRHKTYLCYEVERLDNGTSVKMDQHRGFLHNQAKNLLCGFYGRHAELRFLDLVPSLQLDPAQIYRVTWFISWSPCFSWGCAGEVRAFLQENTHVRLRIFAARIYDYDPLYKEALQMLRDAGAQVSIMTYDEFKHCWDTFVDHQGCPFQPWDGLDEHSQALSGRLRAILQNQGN
A3G deaminase – inhibitors of human APOBEC3G DNA deaminase | Q9HC16 | AID 493012 | inhibition, % at 20 µM | recombinant A3G, ssDNA deamination FAM/TAMRA fluorescence | actives 0.28% (n = 330,000);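 active = inhibition of at least 40% at 20 µM, with no more than 30% in the related APOBEC3A deaminase screen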;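 also: plate controls were DMSO wells with A3G for no effect and wells lacking A3G enzyme for full effect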
Target sequence (Q9HC16 whole entry, looked up): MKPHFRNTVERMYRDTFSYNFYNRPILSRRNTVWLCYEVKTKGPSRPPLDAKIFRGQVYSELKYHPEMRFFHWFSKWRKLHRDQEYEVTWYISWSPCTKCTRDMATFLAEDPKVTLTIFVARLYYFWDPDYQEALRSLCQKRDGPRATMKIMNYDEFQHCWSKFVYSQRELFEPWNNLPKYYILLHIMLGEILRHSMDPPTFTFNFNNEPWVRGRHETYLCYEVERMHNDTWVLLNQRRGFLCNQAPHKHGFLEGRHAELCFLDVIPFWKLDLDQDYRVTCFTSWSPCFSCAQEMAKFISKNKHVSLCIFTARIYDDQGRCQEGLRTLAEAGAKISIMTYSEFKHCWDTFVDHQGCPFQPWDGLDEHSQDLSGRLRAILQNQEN
MIN6 prolif – MIN6 beta-cell proliferation induction | MIN6 cells proliferation, ATPlite luminescence, 48 h; cells starved in 0.2% serum; 100% = growth in 10% serum | proliferation, % at 10 µM | actives 0.29% (n = 330,000) | AID 2380;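 active = compounds whose signal lies at least 3.5 SD above the mean of all wells on their plate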;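 also: 0% = DMSO-treated cells in low-serum medium and 100% = 10% serum control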
NRP1-CendR mod – NRP-1/CendR interaction modulation. FAM-RPARPAR peptide binding to NRP-1, fluorescence polarization. inhibition, % at 25 µM. actives 0.85% (n = 360,000). AID 602438;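 active = inhibition or corrected inhibition above about 18%, plus a signal ratio from 0.5 to 1.5, limit read from the data, passing the limit was not always enough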
Numbers without * were called inactive; nt = no result shown. A selection: hits, their analogues and other compounds. The true share with any hit is near 1.8%.

SMILES | VLA-4 inh | APOBEC3A inh | A3G deaminase | MIN6 prolif | NRP1-CendR mod
CCOC(=O)[C@H]1[C@H]2COc3cc(OC)ccc3[C@@H]2N2C(=O)c3ccc(C)cc3NC(=O)[C@@]12C | nt | -1 | -9 | -4 | -1
COc1cc(C)c(NC(=S)Nc2ccc(Cl)c(Cl)c2)cc1OC | 8 | -6 | -10 | 0 | 13
C[C@H]1CN([C@@H](C)CO)C(=O)c2cc(NC(=O)Nc3cccc4ccccc34)ccc2O[C@@H]1CN(C)Cc1ccc(-c2ccccc2)cc1 | -22 | 0 | 9 | -6 | 25*
Oc1ccc(-c2n[nH]c(=S)n2Cc2ccco2)cc1 | nt | -1 | 49* | -2 | 7
COc1ccc(C)cc1N/C(N)=N/c1nc(C)cc(C)n1 | -3 | 2 | 4 | -1 | -1
NS(=O)(=O)c1ccc(CCNC(=O)c2cc(-c3ccccc3)nc3ccccc23)cc1 | 5 | -4 | -10 | 0 | 30*
CC1CCN(C(=O)COC(=O)Cn2cnc3ccccc32)CC1 | 16 | -1 | -2 | -2 | 0
COc1ccc(CN2CCS(=O)(=O)CC2)cc1OC | -6 | 1 | -8 | -1 | -4
COc1cc(C(=O)OCC(=O)Nc2cc(C)on2)c([N+](=O)[O-])cc1OC | -3 | -4 | -7 | 2 | 10
COc1cc(/C=N/S(=O)(=O)CCc2ccccc2)cc(OC)c1O | -6 | -1 | -3 | 0 | 39*
COc1cc2c(c(OC)c1OC)C(=O)C(=Cc1ccccc1)O2 | nt | nt | nt | nt | 26*
CCn1c(SCC(=O)O)nnc1-c1cc2c(C)nn(-c3ccccc3)c2s1 | -8 | 5 | -2 | 2 | 0
O=C(O)c1ccccc1C(=O)OCCCc1ccncc1 | 26 | -3 | -7 | 0 | 4
O=C(NCc1ccccc1)c1ccccc1C(=O)c1ncc[nH]1 | 6 | 6 | -4 | 1 | 27*
Cc1ccsc1/C=N/n1c(-c2cccnc2)n[nH]c1=S | -27 | -7 | 40 | 0 | -10
Cc1ccccc1-c1cc(C(=O)NCc2cccc(Br)c2)n(CC2CC(c3cccnc3)=NO2)n1 (centres undefined) | 4 | 33 | -8 | -6 | 24*
COc1ccc(C(=O)Nc2ccnn2C2CCN(C(C)CSC)CC2)cc1 (centres undefined) | 20 | -5 | -8 | 2 | 11
CCC1CCCCN1C(=O)COc1cc(=O)n(C)c2ccccc12 (centres undefined) | 28 | -1 | -8 | -3 | -10
C/C(=N\NC(=O)c1cccc(N/N=C(\C)c2ccco2)c1)c1ccco1 | nt | nt | nt | nt | -24
CC(=O)Oc1cc2c(c3ccccc13)CCC2=O | nt | nt | nt | nt | 31*
c1cc(CNc2ccc3c(c2)OCO3)ccn1 | -5 | -1 | 13 | 0 | 30*
O=C1c2cccc3c([N+](=O)[O-])ccc(c23)C(=O)N1Cc1cccnc1 | nt | nt | nt | nt | 69*
COC(=O)C1=C(C(=O)OC)[C@@H]2N(C)c3ccc(OC)cc3[C@@]23C[C@@H](C(=O)OC)N(C(=O)CC(C)C)C3=N1 | 18 | -7 | -16 | -5 | 26*
O=S(=O)(c1ccccc1)c1cnc(-c2cccnc2)nc1-c1ccc(Cl)c(Cl)c1 | -6 | 0 | -10 | -4 | 20*
CCCNC(=O)C(Cc1cccc(OC)c1)NC(=O)c1ccc(C(C)(C)C)cc1 (centres undefined) | 18 | 2 | 1 | -6 | 14
SMILES | VLA-4 inh | APOBEC3A inh | A3G deaminase | MIN6 prolif | NRP1-CendR mod
CCCCC(=O)Nc1ccc(Br)cn1 | -9 | -5 | -6 | 1 | 5
CCCCNC(=O)C(NC(=O)Cc1cc(C(F)(F)F)cc(C(F)(F)F)c1)C(=O)c1ccccc1 (centres undefined) | nt | nt | nt | nt | -9
COc1ccc(-c2csc(NCc3ccco3)n2)cc1C | -14 | -2 | -2 | -6 | 23*
OCC[C@@H]1C[C@@H](O)[C@H](O)[C@]2(Cc3ccccc3CCO2)O1 | 21 | -1 | -8 | 1 | 7
COc1ccc(Cl)cc1Cn1c(C)c(C(=O)NCc2cccc(C(F)(F)F)c2)sc1=O | nt | nt | nt | nt | 27*
CCOC(=O)[C@]12CCCC=C1N(Cc1ccccc1)C(=O)[C@H](CC(=O)NCc1cccc(C(F)(F)F)c1)C2 | nt | nt | nt | nt | 10
CCC(=O)Nc1ccc2nc(C3CC3)n(Cc3ccccc3)c(=O)c2c1 | 10 | 1 | 1 | -2 | 14
CC(C)(C)c1ccc(C(=O)NC(=S)NNC(=O)COc2ccccc2)cc1 | 19 | -3 | -5 | -6 | -10
O=C(COC(=O)c1c(Cl)cccc1Cl)NC1CCCCC1 | 30 | -1 | -8 | -2 | 5
CC(=N)c1c(O)cc(C)oc1=O | nt | nt | nt | nt | 19*
COc1ccc(OCc2cc(C(=O)N(C)Cc3nccn3C)no2)c2ccccc12 | -2 | -1 | 1 | 0 | -4
CCc1nnc(SCC(=O)Nc2ccc3c(c2)OCO3)n1CC | 15 | -2 | -10 | -2 | 28*
COC(=O)Cc1ccc(NC(=S)NCCCO)cc1 | 5 | -1 | -10 | -1 | 40*
CCCCCc1c(C)nc(Nc2ccccc2)[nH]c1=O | 19 | -1 | 2 | -1 | 38*
COc1ccc(CN(C)C(=O)CNC(=O)c2sc3ccccc3c2Cl)c(OC)c1OC | nt | nt | nt | nt | 46*
Cc1ccc(C(=O)OCC(=O)Nc2cc(S(C)(=O)=O)ccc2Cl)cc1S(=O)(=O)N1CCCCC1 | 3 | 4 | 9 | 1 | -4
CCC(=O)c1ccc(OCC(=O)OCC(=O)N2c3ccccc3NC(=O)C2(C)C)cc1 | -16 | 7 | 2 | -3 | 15
CCOc1ccc(OCC)c(NC(=O)C2CCN(S(=O)(=O)c3cnc[nH]3)CC2)c1 | -13 | 2 | 2 | 2 | 21*
Cc1ccc(Cn2c(SCC(=O)Nc3cc(C)on3)nc3ccccc3c2=O)cc1 | -2 | 5 | 1 | -3 | 28*
COc1cc2nc(Cl)nc(N3CCOCC3)c2cc1OC | 22 | 2 | 3 | 1 | 14
CCN1CCN(CC(=O)c2c[nH]c3ccccc23)CC1 | -9 | -2 | -7 | -4 | -14
O=[N+]([O-])c1ccc(Sc2cccc[n+]2[O-])c2nonc12 | nt | nt | nt | nt | 34*
CC(C)(C)c1cc(CCC(=O)NCCc2ccccn2)cc(C(C)(C)C)c1O | 41 | -4 | -14 | -4 | 12
COc1cccc(-c2n[nH]c(=S)n2Cc2ccco2)c1OC | 3 | 1 | 34 | 1 | -7
